Shown are actives, neighbours in structure and some others; about 0.95% of the full set was active somewhere.
PrPC TRFRET: cell surface PrPC inhibition, primary TR-FRET screen. actives 0.43% (n = 370,000). inhibition, % at 13.8 µM. TR-FRET read-out. P04156; in the data active = inhibition above about 24%; also: 0% = median of the test wells and 100% = reference compound wells
BJeLR lethal: BJeLR cell viability loss; BJeLR (HRASV12) viability, CellTiter-Glo ATP luminescence, 48 h; inhibition, % (test concentration not listed); actives 0.17% (n = 300,000); in the data active = inhibition above about 50%
RN4220 kill: S. aureus RN4220 growth inhibition; OD600, 16 h; inhibition, % (concentration not given with the values); actives 0.33% (n = 330,000); in the data active = inhibition above about 85%;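 also: plate controls were untreated cells for no effect and reference antibiotic for full effect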
ugtP null kill: compounds lethal to S. aureus RN4220 ugtP deletion mutant; actives 0.54% (n = 330,000); growth inhibition, % (concentration not given with the values); AID 1259309; OD600 growth, 16 h; in the data active = growth inhibition above about 68%;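 also: plate controls were untreated wells for no effect and antibiotic for full effect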
PrPC TRFRET cf: cell surface PrPC inhibition, TR-FRET confirmation; actives 65% (n = 1,500); shares compounds with PrPC TRFRET; cell surface PrPC level; inhibition, % at 13.8 µM; AID 743200; in the data active = inhibition above about 25%
LD9 cytotox: LD9 cell cytotoxicity, PrPc inhibitor counter-screen | shares compounds with PrPC TRFRET | LD9 cells cytotoxicity, luminescence viability | inhibition, % at 13.8 µM | AID 743201 | actives 29% (n = 1,500); in the data active = inhibition above about 9.5%
Starred values were filed as active, the others as inactive; x = no result shown.

SMILES	PrPC TRFRET	BJeLR lethal	RN4220 kill	ugtP null kill	PrPC TRFRET cf	LD9 cytotox
COC(=O)c1cc(Br)c(=O)n(-c2nccs2)c1	49*	-10	-7	-1	94*	-3
COc1ccc(-c2csc3ncnc(N4CCN(S(=O)(=O)c5cccc(Br)c5)CC4)c23)cc1	7	3	5	-5	x	x
CCCCCCCn1ccc(=N)cc1	13	13	1	5	x	x
CCOC(=O)N[C@@H](Cc1cccnc1)C(=O)N1CCC[C@H]1C(=O)NC1CCCC1	-6	x	x	x	x	x
CCOC(=O)C1CCN(C(=O)C(=O)c2cn(CC(=O)N3CCCCCC3)c3ccccc23)CC1	26*	-4	2	-3	22	-10
O=[N+]([O-])c1ccc(N2CCOCC2)c2c1no[n+]2[O-]	29*	x	x	x	45*	98*
CC1=NNC(=O)/C1=C\c1cn(-c2ccccc2)nc1-c1ccc(F)cc1	x	4	-11	-4	x	x
COc1ccc(-c2noc(-c3ccc4c(c3)OCO4)n2)cc1	3	-11	6	0	x	x
N#Cc1c(-c2ccccc2)nc(SCC(=O)NC2CCCCC2)[nH]c1=O	36*	x	2	2	39*	-10
Fc1ccc(NC(=S)Nc2nccs2)cc1	32*	7	-5	-1	20	5
Cc1ccc(S(=O)(=O)N(C)C)cc1NC(=O)c1cncc(Br)c1	27*	-2	4	8	21	-2
CCn1nc(C)cc1C(=O)Sc1cccc(Br)c1	-3	8	11	70	x	x
Cc1cccc(C)c1NC(=O)CN(C)CCc1ccccc1	4	x	x	x	x	x
C#CCOCCOCCOCCNc1nc(N2CCN(C(=O)C(Cc3ccc(O)cc3)n3cc(CCO)nn3)CC2)nc(N2CCN(C(=O)C(C(C)CC)n3cc(CCCN=C(N)N)nn3)CC2)n1 (configuration not stated)	x	x	1	6	x	x
O=C(COC(=O)CSc1ccc2ccccc2c1Br)NC1CC1	56*	1	3	-13	79*	-7
COc1cc(N(C)C)ccc1C=c1c2ccccc2n2c1cc(-c1ccccc1)[n+]2C	31*	x	x	x	48*	68*
O=C1NC(=S)S/C1=C\c1ccc2ccccc2c1	2	0	x	x	x	x
CN1/C(=C\C(=S)NC(=O)c2cccc(Br)c2)C(C)(C)c2ccccc21	25*	2	5	-20	30*	16*
CCCCn1c(=O)c(C(=O)Nc2ccccn2)c(O)c2ccccc21	-1	13	5	-9	x	x
CCC(=O)Nc1ccc(C(C)=NNC(=O)c2ccc(C)s2)cc1	x	x	4	4	x	x
Brc1ccc(-c2nnc3sc(CNC4CCCC4)cn23)cc1	46*	-13	7	5	58*	-3
CCOc1ccc(-c2c(C(=O)NN=Cc3sccc3C)nnn2-c2nonc2N)cc1	x	x	16	10	x	x
O=C(/C=C/c1ccccc1)C1C(=O)c2ccccc2C1=O	-7	-24	18	-3	x	x
O=C(Cc1cccs1)Nc1nc(-c2ccc(F)cc2F)cs1	26*	15	-17	66	16	-7
Cc1cc2ccccc2n1CCNC(=O)Cc1ccccc1	27*	5	-3	1	14	-4
SMILES	PrPC TRFRET	BJeLR lethal	RN4220 kill	ugtP null kill	PrPC TRFRET cf	LD9 cytotox
c1ccc(-c2cc(-c3ccccc3)[n+](-c3ccccc3)c(-c3ccccc3)c2)cc1	20	15	5	-2	x	x
Cc1cc2cc(CNC(=O)Nc3cccc(Cl)c3)ccc2n1C	35*	-4	3	9	44*	-2
Cc1cccc(Nc2ncnc3ccc(Br)cc23)c1	26*	1	9	-22	31*	-1
CCCCCc1c(CC)ncn1CCc1ccccc1OC	29*	x	x	x	19	22*
COc1ccccc1NC(=O)CSc1ncnc2c1oc1ccccc12	26*	3	1	-2	20	0
COC(=O)C1=C(c2cccc(OCc3ccccc3)c2)CC2CCC1N2C(=O)NCc1ccc(F)cc1 (configuration not stated)	x	x	-8	0	x	x
CCn1c(SCC(N)=O)nc2sc3c(c2c1=O)CCCC3	24	9	-15	65	x	x
CCC(C)C(C(=O)N1CCN(C(=O)OC(C)(C)C)CC1)n1cc(C(CC(C)C)NC(=O)OC(C)(C)C)nn1 (configuration not stated)	x	x	4	0	x	x
NS(=O)(=O)c1c(Sc2ccccc2C(=O)O)ccc2ccccc12	34*	-4	7	4	53*	-5
COC(=O)Cc1c(C)c2ccc(OCC(=O)N3CCCC(C)C3)c(C)c2oc1=O (configuration not stated)	26*	-17	-2	4	38*	9
COc1ccc(NC(=O)c2c(N)no[n+]2[O-])cc1	26*	-4	1	7	25*	-7
CCCCOC(=O)C1C2C=C[C@]3(CN(c4ccccc4CC)C(=O)C13)O2 (some centres not stated)	x	x	4	5	x	x
CCCC(=O)c1ccc(OCc2cn(CC(=O)c3ccc(O)cc3)nn2)cc1	28*	x	x	x	22	-1
CC1CC(=NNc2ccc(S(N)(=O)=O)cc2[N+](=O)[O-])CC(C)(C)C1 (configuration not stated)	x	x	-9	19	x	x
Cc1c(C(=O)N2CCc3ccccc32)oc2ccccc12	2	-6	10	56	x	x
CNC(=O)c1cc(Oc2ccc(NC(=O)Nc3ccc(Cl)c(C(F)(F)F)c3)cc2)ccn1	27*	x	x	x	17	6
COCc1c(C(=O)N2CCc3ccccc32)oc2ccccc12	26*	3	5	-1	3	-4
CCOC(=O)C=c1sc(=Cc2ccc(C)cc2)c(=O)n1CC(=O)NCc1ccco1	x	x	2	5	x	x
CN(C)CCCSc1ccccc1NC(=O)C=Cc1ccccc1	x	x	5	-3	x	x
O=C1NCC(c2ccccc2)C1C(=O)NN=Cc1ccc(-c2ccc(Cl)c(Cl)c2)o1 (configuration not stated)	x	x	-19	-5	x	x
Cc1cc(SC2CCOC2=O)nc2ccccc12 (configuration not stated)	0	3	6	-7	x	x
CCOC(=O)c1c(/N=C/N(C)C)sc(/C=N/Nc2ccccc2)c1-c1ccc(Cl)cc1	26*	0	x	x	33*	-5
C[N+](C)(C)CCCCCC[N+](C)(C)C	8	-8	7	1	x	x
CC(C)(C)OC(=O)NCCCCC(NC(=O)c1nc[nH]c1C(=O)N1CCN(C(=O)OC(C)(C)C)CC1)C(=O)OC(C)(C)C (configuration not stated)	x	x	7	4	x	x
N#Cc1c(-c2cccs2)nc(SCc2ccc(Cl)cc2)[nH]c1=O	109*	-7	51	59	119*	-7
COc1ccccc1-c1cc(C(=O)NN=C/C=C/c2ccccc2[N+](=O)[O-])c2ccccc2n1	x	x	-5	-4	x	x
COc1cc(C=NNC(=O)CNC(=O)c2ccco2)ccc1O	x	x	1	1	x	x
CSc1nc(-c2cccs2)c(C#N)c(=O)[nH]1	59*	-6	x	x	87*	-1
Cc1occc1C(=O)NN=Cc1cnn(C)c1C	x	x	1	5	x	x
CC1=C2NC(N)=[N+](Cc3ccccc3)CC2n2c(=O)n(-c3ccccc3)c(=O)n2C1 (configuration not stated)	-7	x	x	x	x	x

Compound activity: PubChem BioAssay, several laboratories
